Test results: PubChem BioAssay (Tox21)
Records with an inconclusive call do not appear. Entries that show only a call come without a potency. Active and inactive are the calls of the source. The call rests on the fitted dose curve; in most records, active means well fitted cell-killing curve with a large enough effect in the repeat runs; inconclusive means weak or mixed curves, or effect the other way; inactive means flat fitted curve, though single readings scatter.

Assay: qHTS assay to identify small molecule antagonists of the retinoid acid receptor (RAR) signaling pathway - cell viability counter screen (AID 1159551); further: nearly all actives have a fitted effect of over 35% in size
Settings: C3RL4 cells viability, ATP luminescence (CellTiter-Glo), 6 h; series mostly up to 92.4 µM
Text: U.S. Tox21 Program National Center for Advancing Translational Sciences [NCATS] NIH Chemical Genomics Center [NCGC] U.S. Environmental Protection Agency [EPA] National Institutes of Environmental Health Sciences [NIEHS] National Toxicology Program [NTP] U.S. Food and Drug Administration [FDA] Tox21 Assay Overview: All-trans Retinoic acid (atRA) is the potent natural metabolite of retinol and plays an important role in normal embryonic development and maintenance of cellular phenotype in adult animals. atRA is the activating ligand for the retinoic acid receptors (RARs) which form heterodimers with retinoid X receptors (RXRs) on the retinoic acid response element (RARE). Through activation of the RAR/RXRs nuclear receptors, atRA regulates the transcription of a large number of protein-coding genes and regulatory RNAs. Intracellular levels of atRA are controlled by the retinol signaling pathway (RSP) that regulates the biosynthesis and catabolism of atRA to maintain physiological levels. Chemicals that interfere with the RSP can cause abnormal intracellular levels of atRA and therefore are potential developmental toxicants. To assess compounds for the potential adverse effect on embryonic development through interfering with retinol signaling, a cell-based RARE luciferase reporter gene assay was used. C3RL4 cell line (OARSA/CFSAN/FDA, Laurel, MD) was used to screen Tox21 10K compound library for identifying inhibitors of the RSP. Also cytotoxicity was assessed by determining the viability of cells based on the quantitation of ATP.
Tox21 Assay Protocol Summary: C3RL4 cells were seeded at 1,000/well in 4 uL of assay medium into white solid 1,536-well tissue culture plates (Greiner Bio-One North America Inc. Monroe, NC) using a Multidrop Combi (Thermo Scientific, Waltham, MA) dispenser. After incubation at 37 C and 5% CO2 for an overnight, 23 nL of compounds dissolved in DMSO, positive control or DMSO only were transferred by a Pintool station (Kalypsys, San Diego, CA). One ul of 1 uM (final concentration) of Retinol was added right after the compound addition by using a Flying Reagent Dispenser (FRD) (Aurora Discovery, San Diego, CA). After 6 hr incubation at 37 C and 5% CO2, 5 uL of CellTiter-Glo reagent (Promega Corporation, Madison, WI) was added to each assay plate using an FRD. Luminescence was quantified on a ViewLux plate reader (PerkinElmer, Waltham, MA) after 30 min incubation at room temperature.

Row | Compound | Potency
1 | CC(C)c1ccc2c(C(C)C)cc(C(C)C)c(S(=O)(=O)O)c2c1 | inactive
2 | Cn1sccc1=O | inactive
3 | CC(C)(C)c1cc(CCC(=O)OCC(COC(=O)CCc2cc(C(C)(C)C)c(O)c(C(C)(C)C)c2)(COC(=O)CCc2cc(C(C)(C)C)c(O)c(C(C)(C)C)c2)COC(=O)CCc2cc(C(C)(C)C)c(O)c(C(C)(C)C)c2)cc(C(C)(C)C)c1O | inactive
4 | C[Si](C)O[Si](C)(C)O[Si](C)(C)O[Si](C)C | inactive
5 | CCCCCCCCN(C)C | inactive
6 | O=C(Cl)c1ccc([N+](=O)[O-])cc1 | inactive
7 | O=CNc1ccccc1 | inactive
8 | CCC(C)N(C)C(=O)c1cc2ccccc2c(-c2ccccc2Cl)n1 (stereo not given) | inactive
9 | Cc1nc2ccccc2n1Cc1ccc(Cl)cc1 | inactive
10 | O=S1(=O)c2cccc3cccc(c23)N1CCCN1CCN(c2ccc(F)cc2)CC1 | inactive
11 | C=C(C)C(=O)OCCOc1ccccc1 | inactive
12 | CCCCCCc1ccc(N)cc1 | inactive
13 | CC(C)NCC(O)COc1ccc(CC(N)=O)cc1 (stereo not given) | inactive
14 | CC(C)(C)c1ccc(OCC2CO2)cc1 (stereo not given) | inactive
15 | CCCC(=O)OCC | inactive
16 | Cn1c(=O)c2c(ncn2CC(O)CO)n(C)c1=O (stereo not given) | inactive
17 | COCCOCCOCCOCCOC | inactive
18 | O=C(O)[C@@H]1[C@H]2C[C@H]3c4[nH]c5ccccc5c4CCN3C[C@@H]2CC[C@@H]1O | inactive
19 | CCCC(C)C | inactive
20 | COCCCCCCCCOCCC[Si](C)(O[Si](C)(C)C)O[Si](C)(C)C | inactive

Row | Compound | Potency
21 | CN(C)CC/C=C1\c2ccccc2COc2ccccc21 | inactive
22 | CCCCCCCCCCCCCCCC(=O)OC/C=C(C)/C=C/C=C(C)/C=C/C1=C(C)CCCC1(C)C | inactive
23 | Cl/C(=C\n1cncn1)c1ccc(Cl)cc1Cl | inactive
24 | CCOc1ccc2[nH]cc(C(=O)NCc3ccccc3)c(=O)c2n1 | inactive
25 | CCCCCCOC(=O)CCC | inactive
26 | CC(=O)N(O)CCCCCNC(=O)CCC(=O)N(O)CCCCCNC(=O)CCC(=O)N(O)CCCCCN | inactive
27 | CCCCOc1ccc(CC(=O)NO)cc1 | inactive
28 | NCCCN(CCO)CCO | inactive
29 | c1ccc(CNCc2ccccc2)cc1 | inactive
30 | CC(C)(C)C(=O)OCOP(=O)(COCCn1cnc2c(N)ncnc21)OCOC(=O)C(C)(C)C | inactive
31 | CN(C(=O)CCCOc1ccc2[nH]c(=O)ccc2c1)C1CCCCC1 | inactive
32 | CCCCCCCCCCCCCCCBr | inactive
33 | CC1(C)[C@H]2CC[C@]1(C)[C@H](O)C2 | inactive
34 | O=S1(=O)N=C(O)c2ccccc21 | inactive
35 | NC1CCN(c2nc3c(cc2F)c(=O)c(C(=O)O)cn3-c2ccc(F)cc2F)C1 (stereo not given) | inactive
36 | Cc1cc(NC(=O)C(=O)O)cc(C)c1Oc1ccc(O)c2c1CCC2 | inactive
37 | CN(C)CCCOc1nn(Cc2ccccc2)c2ccccc12 | inactive
38 | CC(C)NCC(O)c1cc(O)cc(O)c1 (stereo not given) | inactive
39 | COc1ccc([C@@H]2Sc3ccccc3N(CCN(C)C)C(=O)[C@@H]2OC(C)=O)cc1 | inactive
40 | O=C(Nc1ccccc1)OCC(CN1CCCCC1)OC(=O)Nc1ccccc1 (stereo not given) | inactive
